Measurements reported in PubChem BioAssay (EPA / NIEHS).
Some structures have more than one record in an assay (separate samples or runs), and their calls can disagree. Activity calls are given as the source filed them. How the source made its calls: active means hit-call score of the fitted dose curve at least 0.9, where 1 is the maximum; inactive means score below 0.9.

assay: CCTE_Shafer_MEA_dev_spike_duration_mean: CCTE's Neural Network Formation Assay for Mean Spike Duration, Shafer Lab (AID 2284051);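 on AC50: potency for a decrease in mean network spike duration versus DMSO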
Protocol: CCTE_Shafer_MEA_dev assay is conducted using Axion Biosystems 48 well microelectrode array (MEA) plates and Maestro recording system. Each well of the MEA plate contains a grid of 16 microelectrodes embedded in the culture surface. Electrically active cells, such as neurons, can be cultured over the electrodes, and electrical activity in these cells can be recorded extracellularly. The spontaneous firing of neurons is captured from each electrode on a microsecond timescale providing both temporally and spatially precise data. […] The CCTE_Shafer_MEA_dev assay uses primary cultures of rat cortical neurons. Recordings are made on days post-plating 5, 7, 9 and 12. As these cultures mature over time, neural networks develop functional activity and form cohesive networks in which electrical activity can be highly coordinated. CCTE_Shafer_MEA_dev_spike_duration_mean is 1 of 19 assay components of the CCTE_Shafer_MEA_dev assay. It measures the average duration of network spikes (temporally-clustered groups of action potential firing across multiple electrodes) during a recording in a microelectrode array (MEA) using Axion Biosystems Maestro 768 channel amplifier with the AxIS adaptive spike detector. To collapse across multiple recordings made on days post-plating 5, 7, 9 and 12, the trapezoidal area-under-the-curve of the component is calculated.Data from the assay component CCTE_Shafer_MEA_dev_spike_duration_mean was analyzed into 1 assay endpoint. This assay endpoint, CCTE_Shafer_MEA_dev_spike_duration_mean, was analyzed in the negative analysis fitting direction relative to DMSO as the negative control and baseline of activity. Using a type of functional reporter, gain or loss-of-signal activity can be used to understand electrical activity.
On the day prior to culture, each well was coated thoroughly with 150 uL of 0.05% polyethyleneimine (PEI, Sigma Cat P3143) in 50 mM HEPES (Sigma Cat H7523) at a pH of 8. The plate was incubated at 37C for one hour. PEI was rinsed out with 500 uL of sterile water three times. Plates were stored at 4C until the day of culture. This culture was plated at a seeding density of 1.5 x 10^5 cells/well on a 48-well MEA plate, prepared as described above. Cells were administered via a 25 uL media/laminin ([…]; Sigma Cat L2020-1MG) drop directly onto the microelectrode array, as adding the cells with the laminin results in better attachment than pre-coating with laminin. After 2 hours, an additional 475 uL of cortical media was added and the cells returned to the incubator. Exposure starts at day 0 of plating and is continued over twelve days of network development until the experiment is terminated. Cells are fed with fresh medium on DIV 5 and 9, following the recordings on those days. The entire volume of media in the well is exchanged and any vehicle or compound treatment is renewed. Complete details are found in OP-NHEERL/ISTD/SBB/TJS/2015-03-r0 (available on request, email shafer.tim@epa.gov). Measurement of the electrical activity is non-invasive, and recordings can be made from the same plate over multiple different days of the culture. In cortical neurons, this allows for the measurement of extracellular action potentials over the period during which networks form in the MEA plate.

SMILES | outcome | AC50
CC(=O)Oc1ccccc1C(=O)O | inactive | 
OC[C@@H](O)[C@@H](O)[C@H](O)[C@H](O)CO | inactive | 
CCCc1cc(=O)[nH]c(=S)[nH]1 | inactive | 20.7 µM (active)
C[Si]1(C)O[Si](C)(C)O[Si](C)(C)O[Si](C)(C)O1 | inactive | 
O=c1[nH]cc(F)c(=O)[nH]1 |  | 1.52 µM (active)
Cc1cc(=O)[nH]c(=S)[nH]1 | inactive | 
FC(F)(F)C(F)(F)C(F)(F)C(F)(F)C(F)(F)C(F)(F)CCI | inactive | 
C=CCc1ccc(O)c(OC)c1 | inactive | 
CC(C)c1ccc(C(=O)N=C(N)N)cc1S(C)(=O)=O | inactive | 
